About 8,800 targets were measured; listed, in parts, are those with a hit and a random draw of the rest. About 0.5% of all pairs of compound and target were hits.
Compound: NC(=O)Nc1cc(-c2cccc(F)c2)sc1C(=O)N[C@H]1CCCNC1
Assay: log2 fold change, soluble protein after heating vs DMSO (PISA); higher = thermal stabilisation; K562 lysate, 10 uM; active = over 0.2 and 3.5 SD of the protein, either way, in both replicates (recomputed)
How it was run: (§1)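 Quantification was by TMTpro 16plex LC-MS/MS with equalised channel sums, applied to the supernatant after 21,000xg for 90 min. Samples were crude K562 extract at 1 mg/mL protein in PBS pH 7.4 with 1 mM MgCl2, treated with 10 μM compound for 30 min, heated for 3 min across 48°C-58°C, pooled and brought to 0.5% NP-40 at 4°C. Values are log-two fold changes in thermal stability relative to solvent controls, from duplicates.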

UniProt Q9ULG6, sequence (Q9ULG6 whole entry, looked up): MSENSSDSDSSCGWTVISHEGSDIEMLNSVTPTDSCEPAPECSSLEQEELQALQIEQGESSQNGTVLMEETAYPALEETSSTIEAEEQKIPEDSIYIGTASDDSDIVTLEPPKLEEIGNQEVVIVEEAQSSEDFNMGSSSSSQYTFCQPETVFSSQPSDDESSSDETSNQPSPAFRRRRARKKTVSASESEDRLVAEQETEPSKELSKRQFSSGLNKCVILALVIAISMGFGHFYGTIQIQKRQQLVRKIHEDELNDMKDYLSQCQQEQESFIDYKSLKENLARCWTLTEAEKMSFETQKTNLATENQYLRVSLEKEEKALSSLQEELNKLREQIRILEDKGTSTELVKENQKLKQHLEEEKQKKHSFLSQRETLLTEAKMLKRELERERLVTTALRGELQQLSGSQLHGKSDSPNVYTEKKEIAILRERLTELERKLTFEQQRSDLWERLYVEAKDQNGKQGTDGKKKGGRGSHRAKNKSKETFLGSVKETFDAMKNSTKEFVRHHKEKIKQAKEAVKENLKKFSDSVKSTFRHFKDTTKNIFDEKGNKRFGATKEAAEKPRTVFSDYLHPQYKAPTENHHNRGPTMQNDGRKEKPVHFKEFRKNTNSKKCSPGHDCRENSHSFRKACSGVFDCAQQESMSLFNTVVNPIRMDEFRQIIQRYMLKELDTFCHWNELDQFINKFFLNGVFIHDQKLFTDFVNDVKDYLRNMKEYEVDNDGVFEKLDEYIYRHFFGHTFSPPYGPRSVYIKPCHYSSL
UniProt P18859, sequence (P18859 whole entry, looked up): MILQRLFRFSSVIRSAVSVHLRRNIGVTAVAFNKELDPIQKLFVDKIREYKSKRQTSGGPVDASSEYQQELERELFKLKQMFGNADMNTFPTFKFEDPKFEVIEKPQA
UniProt Q9UL45, sequence (Q9UL45 whole entry, looked up): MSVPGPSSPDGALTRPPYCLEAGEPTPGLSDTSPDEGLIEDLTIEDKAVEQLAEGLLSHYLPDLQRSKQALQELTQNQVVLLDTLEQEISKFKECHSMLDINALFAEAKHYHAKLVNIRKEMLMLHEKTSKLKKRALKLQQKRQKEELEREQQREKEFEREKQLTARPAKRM
UniProt Q15059, sequence (Q15059 whole entry, looked up): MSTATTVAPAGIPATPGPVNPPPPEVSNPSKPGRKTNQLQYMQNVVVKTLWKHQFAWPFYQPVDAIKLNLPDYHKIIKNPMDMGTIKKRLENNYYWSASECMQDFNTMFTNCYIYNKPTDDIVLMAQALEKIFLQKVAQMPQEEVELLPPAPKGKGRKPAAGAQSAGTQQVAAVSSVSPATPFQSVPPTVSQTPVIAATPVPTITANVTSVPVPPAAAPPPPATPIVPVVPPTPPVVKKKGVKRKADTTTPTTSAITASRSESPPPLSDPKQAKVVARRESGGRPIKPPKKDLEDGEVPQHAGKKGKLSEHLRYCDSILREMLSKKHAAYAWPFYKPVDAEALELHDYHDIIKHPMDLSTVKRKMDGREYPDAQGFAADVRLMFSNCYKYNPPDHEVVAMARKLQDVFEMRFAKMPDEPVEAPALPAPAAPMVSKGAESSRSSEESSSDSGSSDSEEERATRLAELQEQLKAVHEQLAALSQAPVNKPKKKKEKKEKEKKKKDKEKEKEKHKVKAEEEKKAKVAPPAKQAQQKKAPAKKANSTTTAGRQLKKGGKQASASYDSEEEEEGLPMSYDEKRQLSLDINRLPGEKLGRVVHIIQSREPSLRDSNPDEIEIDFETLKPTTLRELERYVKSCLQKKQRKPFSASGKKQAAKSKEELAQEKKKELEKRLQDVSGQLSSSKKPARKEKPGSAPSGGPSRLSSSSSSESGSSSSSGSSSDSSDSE
UniProt O00748, sequence (O00748 whole entry, looked up): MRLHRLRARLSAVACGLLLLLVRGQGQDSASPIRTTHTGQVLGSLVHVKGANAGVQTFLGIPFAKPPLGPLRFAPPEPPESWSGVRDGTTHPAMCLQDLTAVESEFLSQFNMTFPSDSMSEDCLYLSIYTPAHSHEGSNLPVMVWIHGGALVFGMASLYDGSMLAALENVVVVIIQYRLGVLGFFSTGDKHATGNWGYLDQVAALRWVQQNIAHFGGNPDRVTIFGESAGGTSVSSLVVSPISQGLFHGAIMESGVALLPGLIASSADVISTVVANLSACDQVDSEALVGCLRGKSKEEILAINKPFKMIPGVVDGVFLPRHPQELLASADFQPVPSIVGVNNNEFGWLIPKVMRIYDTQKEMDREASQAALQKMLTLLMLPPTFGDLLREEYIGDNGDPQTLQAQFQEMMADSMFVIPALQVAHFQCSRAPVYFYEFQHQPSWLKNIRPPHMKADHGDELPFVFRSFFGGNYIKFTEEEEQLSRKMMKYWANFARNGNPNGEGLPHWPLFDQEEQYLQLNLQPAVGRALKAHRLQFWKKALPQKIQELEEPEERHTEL
UniProt P49069, sequence (P49069 whole entry, looked up): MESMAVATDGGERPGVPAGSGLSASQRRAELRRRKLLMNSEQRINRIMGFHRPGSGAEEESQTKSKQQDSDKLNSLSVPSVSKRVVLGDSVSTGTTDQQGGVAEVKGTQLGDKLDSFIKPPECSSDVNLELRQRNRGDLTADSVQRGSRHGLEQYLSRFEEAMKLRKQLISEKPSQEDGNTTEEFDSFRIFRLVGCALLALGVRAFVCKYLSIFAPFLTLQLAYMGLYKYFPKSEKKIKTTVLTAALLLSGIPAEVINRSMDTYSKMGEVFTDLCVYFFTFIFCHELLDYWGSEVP
UniProt Q9Y6H1, sequence (Q9Y6H1 whole entry, looked up): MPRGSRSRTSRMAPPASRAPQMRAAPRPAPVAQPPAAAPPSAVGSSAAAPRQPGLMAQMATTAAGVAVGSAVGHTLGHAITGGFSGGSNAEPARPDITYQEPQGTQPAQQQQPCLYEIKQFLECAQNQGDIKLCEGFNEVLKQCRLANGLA
UniProt P14635, sequence (P14635 whole entry, looked up): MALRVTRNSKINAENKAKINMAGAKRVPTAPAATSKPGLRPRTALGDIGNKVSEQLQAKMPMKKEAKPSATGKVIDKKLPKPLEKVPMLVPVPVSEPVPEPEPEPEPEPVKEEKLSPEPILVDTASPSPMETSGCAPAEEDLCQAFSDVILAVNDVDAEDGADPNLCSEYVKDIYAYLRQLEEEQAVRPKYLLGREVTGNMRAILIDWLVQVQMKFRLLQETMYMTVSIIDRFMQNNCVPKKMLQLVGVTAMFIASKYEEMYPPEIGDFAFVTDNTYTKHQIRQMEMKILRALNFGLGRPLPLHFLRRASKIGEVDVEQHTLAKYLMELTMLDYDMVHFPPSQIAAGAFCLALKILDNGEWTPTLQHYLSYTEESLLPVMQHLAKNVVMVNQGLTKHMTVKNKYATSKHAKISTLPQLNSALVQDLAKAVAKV
UniProt Q13555, sequence (Q13555 whole entry, looked up): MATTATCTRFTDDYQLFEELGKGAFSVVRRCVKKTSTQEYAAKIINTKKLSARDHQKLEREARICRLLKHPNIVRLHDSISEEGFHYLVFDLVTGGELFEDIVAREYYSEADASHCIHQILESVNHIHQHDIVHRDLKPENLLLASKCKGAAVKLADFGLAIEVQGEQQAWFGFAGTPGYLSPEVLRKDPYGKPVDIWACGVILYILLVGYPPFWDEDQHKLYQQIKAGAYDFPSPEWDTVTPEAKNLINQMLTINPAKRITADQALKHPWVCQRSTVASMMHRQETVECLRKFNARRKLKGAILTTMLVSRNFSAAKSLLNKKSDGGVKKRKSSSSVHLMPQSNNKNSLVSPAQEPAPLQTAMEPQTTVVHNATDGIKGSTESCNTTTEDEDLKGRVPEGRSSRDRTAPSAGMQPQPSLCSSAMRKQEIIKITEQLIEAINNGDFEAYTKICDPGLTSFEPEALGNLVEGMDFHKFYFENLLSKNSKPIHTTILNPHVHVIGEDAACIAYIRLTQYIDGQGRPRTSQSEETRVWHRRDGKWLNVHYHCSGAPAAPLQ
UniProt O60508, sequence (O60508 whole entry, looked up): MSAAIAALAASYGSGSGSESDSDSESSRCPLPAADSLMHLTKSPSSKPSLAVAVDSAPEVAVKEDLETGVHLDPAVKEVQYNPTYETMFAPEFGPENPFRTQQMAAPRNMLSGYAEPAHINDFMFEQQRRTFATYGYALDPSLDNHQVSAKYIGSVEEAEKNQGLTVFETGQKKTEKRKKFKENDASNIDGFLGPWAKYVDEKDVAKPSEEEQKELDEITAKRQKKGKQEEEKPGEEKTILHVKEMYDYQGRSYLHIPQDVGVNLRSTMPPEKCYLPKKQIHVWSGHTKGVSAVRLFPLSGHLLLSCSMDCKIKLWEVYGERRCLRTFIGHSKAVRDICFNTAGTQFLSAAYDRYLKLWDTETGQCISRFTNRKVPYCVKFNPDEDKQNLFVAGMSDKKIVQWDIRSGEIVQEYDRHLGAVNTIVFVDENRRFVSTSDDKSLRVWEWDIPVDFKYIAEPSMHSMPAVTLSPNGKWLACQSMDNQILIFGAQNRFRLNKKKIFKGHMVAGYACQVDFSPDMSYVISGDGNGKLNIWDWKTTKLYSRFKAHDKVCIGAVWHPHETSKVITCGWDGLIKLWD
UniProt Q8NBU5, sequence (Q8NBU5 whole entry, looked up): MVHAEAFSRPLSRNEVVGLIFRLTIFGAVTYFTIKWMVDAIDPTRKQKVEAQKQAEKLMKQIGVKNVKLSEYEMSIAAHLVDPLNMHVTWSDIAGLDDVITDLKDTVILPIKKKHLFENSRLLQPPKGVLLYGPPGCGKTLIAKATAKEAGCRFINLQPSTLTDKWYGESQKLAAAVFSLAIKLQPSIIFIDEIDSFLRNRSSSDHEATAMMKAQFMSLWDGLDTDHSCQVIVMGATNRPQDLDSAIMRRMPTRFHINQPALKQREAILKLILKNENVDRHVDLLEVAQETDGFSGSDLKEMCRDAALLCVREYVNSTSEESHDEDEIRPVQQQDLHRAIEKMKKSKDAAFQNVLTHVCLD
UniProt Q8WUX2, sequence (Q8WUX2 whole entry, looked up): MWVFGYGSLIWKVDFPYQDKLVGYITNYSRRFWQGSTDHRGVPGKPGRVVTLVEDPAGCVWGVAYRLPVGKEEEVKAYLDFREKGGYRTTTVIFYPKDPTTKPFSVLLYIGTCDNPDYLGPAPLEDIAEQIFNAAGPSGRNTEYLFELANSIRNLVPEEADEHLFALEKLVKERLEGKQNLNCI

log2 fold change, inactive:
BLOC1S6 (UniProt Q9UL45) -0.049, BAG4 (UniProt O95429) 0.01, CCNC (UniProt P24863) 0.048, CALM2 (UniProt P0DP24) -0.053, CEP76 (UniProt Q8TAP6) -0.01, CDS2 (UniProt O95674) -0.01, CCAR2 (UniProt Q8N163) 0.027, CDKN2AIP (UniProt Q9NXV6) 0.008, BRD3 (UniProt Q15059) 0.066, CEP120 (UniProt Q8N960) 0.013, C18orf25 (UniProt Q96B23) 0, CDAN1 (UniProt Q8IWY9) 0.066, ATAD1 (UniProt Q8NBU5) -0.001, CCT6A (UniProt P40227) -0.005, C5orf51 (UniProt A6NDU8) 0.1, CHCHD4 isoform 2 (UniProt Q8N4Q1) 0.032, CCPG1 isoform 5 (UniProt Q9ULG6) 0.029, CD63 (UniProt P08962) -0.006, CES2 isoform 4 (UniProt O00748) -0.029, CFDP1 (UniProt Q9UEE9) -0.038, AURKAIP1 (UniProt Q9NWT8) 0.055, CCDC186 (UniProt Q7Z3E2) 0.033, ATP13A1 (UniProt Q9HD20) -0.044, ATXN2 (UniProt Q99700) 0.045, CHCHD2 (UniProt Q9Y6H1) -0.014, CDC40 (UniProt O60508) 0.02, CCNK isoform 4 (UniProt O75909) -0.006, C18orf32 (UniProt Q8TCD1) -0.11, CHAF1A (UniProt Q13111) -0.001, CAMK2G isoform 8 (UniProt Q13555) 0.219, CBX1 (UniProt P83916) -0.004, ATP5PF isoform 2 (UniProt P18859) -0.058, CCNB1 (UniProt P14635) 0.005, BCL2L12 (UniProt Q9HB09) -0.041, ATP11A (UniProt P98196) 0.043, CAMK1 (UniProt Q14012) 0.194, CAMLG (UniProt P49069) 0.005, CHAC2 (UniProt Q8WUX2) 0.019, CANX isoform 2 (UniProt P27824) -0.011, BRD2 isoform 2 (UniProt P25440) 0.028

Compound: NC(=O)c1cnc(N[C@@H]2CCCC[C@@H]2N)nc1Nc1cccc(-n2nccn2)c1
Assay: as above
How it was run: as §1

log2 fold change, inactive:
BLOC1S6 (UniProt Q9UL45) -0.023, BAG4 (UniProt O95429) 0.018, CCNC (UniProt P24863) -0.007, CALM2 (UniProt P0DP24) -0.014, CEP76 (UniProt Q8TAP6) -0.015, CDS2 (UniProt O95674) 0, CCAR2 (UniProt Q8N163) 0.014, CDKN2AIP (UniProt Q9NXV6) -0.01, BRD3 (UniProt Q15059) -0.024, CEP120 (UniProt Q8N960) 0.024, C18orf25 (UniProt Q96B23) 0.011, CDAN1 (UniProt Q8IWY9) 0.017, ATAD1 (UniProt Q8NBU5) 0.027, CCT6A (UniProt P40227) 0.003, C5orf51 (UniProt A6NDU8) 0.002, CHCHD4 isoform 2 (UniProt Q8N4Q1) -0.008, CCPG1 isoform 5 (UniProt Q9ULG6) 0, CD63 (UniProt P08962) -0.043, CES2 isoform 4 (UniProt O00748) 0.033, CFDP1 (UniProt Q9UEE9) -0.013, AURKAIP1 (UniProt Q9NWT8) 0.042, CCDC186 (UniProt Q7Z3E2) -0.017, ATP13A1 (UniProt Q9HD20) 0.07, ATXN2 (UniProt Q99700) 0.011, CHCHD2 (UniProt Q9Y6H1) -0.029, CDC40 (UniProt O60508) 0.063, CCNK isoform 4 (UniProt O75909) -0.005, C18orf32 (UniProt Q8TCD1) -0.084, CHAF1A (UniProt Q13111) -0.031, CAMK2G isoform 8 (UniProt Q13555) 0.019, CBX1 (UniProt P83916) 0.062, ATP5PF isoform 2 (UniProt P18859) -0.029, CCNB1 (UniProt P14635) 0.165, BCL2L12 (UniProt Q9HB09) 0.121, ATP11A (UniProt P98196) -0.045, CAMK1 (UniProt Q14012) 0.018, CAMLG (UniProt P49069) -0.009, CHAC2 (UniProt Q8WUX2) 0.017, CANX isoform 2 (UniProt P27824) -0.004, BRD2 isoform 2 (UniProt P25440) -0.161

— the supplement of paper PMC10849652
